Assay results as given in PubChem BioAssay (NCATS).
Inconclusive results are not listed. Active and inactive are the calls of the source. Calls follow the shape of the dose curve; as a rule, active = well fitted inhibition curve with a large enough effect; inconclusive = small, poorly fitted or top-dose-only effect; inactive = no such curve, though single readings can be large or run the other way.

The compounds below were run against Retinaldehyde dehydrogenase 3 (Homo sapiens) (UniProt P47895) (assay: qHTS for Inhibitors of the Aldehyde Dehydrogenase Family (ALDH1A3) Confirmatory screens (AID 2061311; also: nearly all actives have a fitted effect of over 60% in size)). Conditions: ALDH inhibition qHTS; series mostly up to 46 µM; activity change, negative = inhibition: at the top concentration.
% is scaled to controls: 0 for no effect and ±100 for the full control effect; potency is read from the fitted curve at half-maximal effect.

Question: Which “activity change, negative = inhibition” value does the source give for `CC(=O)SCC(CC(=O)c1ccc(C)cc1)C(=O)O` (stereo unspecified) here?
Answer: Its value is 4.93% (inactive).

Question: With `CCCCNc1ccc(C(=O)OCCN(CC)CC)cc1` as the compound, how does the “activity change, negative = inhibition” value read?
Answer: Its value is -3.71% (inactive).

Question: With `N#Cc1c(-c2csc(-c3no[n+]([O-])c3C#N)c2)no[n+]1[O-]` as the compound, how does the Potency read?
Answer: Its Potency is 12.7 µM (active).

Question: How did the Potency turn out when `CCOC(=O)c1ccc(O)c2ncc(-c3ccc(C(=N)N)cc3)cc12` was run?
Answer: Its Potency is 10.1 µM (active).

Question: With `N#Cc1ccccc1OC1=NS(=O)(=O)c2ccccc21` as the compound, how does the “activity change, negative = inhibition” value read?
Answer: Its value is -3.02% (inactive).

Question: `CC(C)c1ccccc1-c1ncc(F)c(NC(C)(C)c2ccc(-c3cccnc3)cc2)n1` was tested. Which “activity change, negative = inhibition” value did it give?
Answer: The value was -12.7% (inactive).

Question: With `CC(=O)NCCC(=O)N[C@@H](CCC(N)=O)C(=O)N[C@@H](CO)C(=O)N[C@@H](CCC(N)=O)C(=O)N[C@@H](CCC(N)=O)C(=O)N[C@H](C(=O)N[C@@H](Cc1ccccc1)C(=O)N[C@]1(C)CCCCCCC=CCCC[C@@](C)(C(=O)N[C@@H](CCC(N)=O)C(=O)N[C@@H](CC(N)=O)C(N)=O)NC(=O)[C@H](CC(C)C)NC(=O)[C@H](CC(C)C)NC(=O)[C@@H](CCCNC(=N)N)NC(=O)[C@H](Cc2c[nH]c3ccccc23)NC(=O)[C@H](CC(C)C)NC(=O)[C@H](CC(N)=O)NC1=O)[C@H](C)O` as the compound, how does the “activity change, negative = inhibition” value read?
Answer: Its value is -9.12% (inactive).

Question: Which “activity change, negative = inhibition” value does the source give for `COc1ccc(C2=Nn3c(nnc3-c3cccc(OC)c3OC)SC2)cc1` here?
Answer: Its value is -4.46% (inactive).

Question: `OCc1cccc(-c2noc(-c3ccccc3F)n2)c1` was tested. Which Potency did it give?
Answer: The Potency was 5.65 µM (active).

Question: `FC(F)(F)c1cccc(N2CCN(C(=S)Nc3nccc4cccnc34)CC2)c1` was tested. Which Potency did it give?
Answer: Its Potency is 11.3 µM (active).

Question: For `O=C(CSc1nnc(-c2cccc(S(=O)(=O)N3CCCC3)c2)n1-c1ccccc1)Nc1ccc(F)cc1`, which “outcome” value is on record?
Answer: The value was “inactive”.
